# Laboratory results from PubChem BioAssay AID1159580 (chemical genetic matrix, 2015).
# The whole screen tested about 5,500 compounds, of which about 2,000 (36%) were called active. Roughly 18% stayed inconclusive and do not appear here. This is one part of the list. Unmarked numbers belong to inactive results. Rule as the data show it: active = normalized growth mostly below about 0.91 (no sharp cut-off); inconclusive = no clear call, values can overlap the other calls; inactive = mostly above about 0.92.
# Test: chemical genetic growth profiling, strain panel (AID 1159580);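 also: tested at 20 µM; growth read once vehicle control cultures reached saturation at 30 °C; 1 = growth at the plate median or of vehicle wells; lower values mean less growth of the strain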
# Conditions: growth OD
# [1] = S. cerevisiae deletion strains, locus YAL013W, strain DEP1, active compounds read low
# [2] = S. cerevisiae deletion strains, locus YBR229C, strain ROT2, active compounds read low
# [3] = S. cerevisiae deletion strains, locus YCL061C, strain MRC1, active compounds read low
# [4] = S. cerevisiae deletion strains, locus YDL101C, strain DUN1, active compounds read low
# [5] = S. cerevisiae deletion strains, locus YDL134C, strain PPH21, active compounds read low
# [6] = S. cerevisiae deletion strains, locus YDR150W, strain NUM1, active compounds read low
# [7] = S. cerevisiae deletion strains, locus YEL061C, strain CIN8, active compounds read low
# [8] = S. cerevisiae deletion strains, locus YGR078C, strain PAC10, active compounds read low
# [9] = S. cerevisiae deletion strains, locus YHR030C, strain SLT2, active compounds read low
# [10] = S. cerevisiae deletion strains, locus YHR087W, strain rtc3, active compounds read low
# [11] = S. cerevisiae deletion strains, locus YJR043C, strain POL32, active compounds read low
# [12] = S. cerevisiae deletion strains, locus YJR075W, strain HOC1, active compounds read low
# [13] = S. cerevisiae deletion strains, locus YLR039C, strain RIC1, active compounds read low
# [14] = S. cerevisiae deletion strains, locus YLR058C, strain SHM2 (second series), active compounds read low
# [15] = S. cerevisiae deletion strains, locus YLR085C, strain ARP6, active compounds read low
# [16] = S. cerevisiae deletion strains, locus YLR262C, strain YPT6, active compounds read low
# [17] = S. cerevisiae deletion strains, locus YML094W, strain GIM5, active compounds read low
# [18] = S. cerevisiae deletion strains, locus YMR219W, strain ESC1, active compounds read low
# [19] = S. cerevisiae deletion strains, locus YMR263W, strain SAP30, active compounds read low
# [20] = S. cerevisiae deletion strains, locus YMR307W, strain GAS1, active compounds read low
# [21] = S. cerevisiae deletion strains, locus YNL153C, strain GIM3, active compounds read low
# [22] = S. cerevisiae deletion strains, locus YNL298W, strain CLA4 (second series), active compounds read low
# [23] = S. cerevisiae deletion strains, locus YNL322C, strain KRE1, active compounds read low
# [24] = S. cerevisiae deletion strains, locus YNR030W, strain Alg12, active compounds read low
# [25] = S. cerevisiae deletion strains, locus YPL055C, strain LGE1, active compounds read low
# [26] = S. cerevisiae deletion strains, locus YPL241C, strain CIN2, active compounds read low
# [27] = S. cerevisiae deletion strains, locus YPR135W, strain CTF4, active compounds read low
# [28] = S. cerevisiae deletion strains, locus YKL190W, strain CNB1, active compounds read low
# [29] = S. cerevisiae strains, strain wild type, active compounds read low
compound,measurement,setting,value
Cc1onc2c(=O)n(-c3ccccc3)nc(-c3ccccc3)c12,normalized growth,[1],0.98
same,normalized growth,[2],0.983
same,normalized growth,[3],0.98
same,normalized growth,[4],0.954
same,normalized growth,[5],0.981
same,normalized growth,[6],0.934
same,normalized growth,[7],0.968
same,normalized growth,[8],0.947
same,normalized growth,[9],0.517 (active)
same,normalized growth,[10],0.978
same,normalized growth,[11],1.01
same,normalized growth,[12],0.622 (active)
same,normalized growth,[13],0.57 (active)
same,normalized growth,[14],0.984
same,normalized growth,[15],0.769 (active)
same,normalized growth,[16],0.574 (active)
same,normalized growth,[17],0.978
same,normalized growth,[18],0.955
same,normalized growth,[19],0.974
same,normalized growth,[20],0.568 (active)
same,normalized growth,[21],1
same,normalized growth,[22],0.911
same,normalized growth,[23],0.929 (active)
same,normalized growth,[24],0.945
same,normalized growth,[25],1.02
same,normalized growth,[26],0.959
same,normalized growth,[27],0.68
NC(N)=NC(N)=Nc1ccccc1C(F)(F)F,normalized growth,[1],0.987
same,normalized growth,[2],0.982
same,normalized growth,[3],1.01
same,normalized growth,[4],0.969
same,normalized growth,[6],0.895
same,normalized growth,[7],0.993
same,normalized growth,[8],0.979
same,normalized growth,[9],0.935
same,normalized growth,[10],0.966
same,normalized growth,[11],0.998
same,normalized growth,[12],1.01
same,normalized growth,[28],0.997
same,normalized growth,[13],0.989
same,normalized growth,[14],0.982
same,normalized growth,[15],1.01
same,normalized growth,[16],0.997
same,normalized growth,[17],0.923
same,normalized growth,[18],0.987
same,normalized growth,[19],1.06
same,normalized growth,"S. cerevisiae deletion strains, locus YNL128W, strain TEP1, active compounds read low",0.984
same,normalized growth,[21],1.02
same,normalized growth,[22],0.938
same,normalized growth,[23],0.993
same,normalized growth,[24],0.983
same,normalized growth,[25],0.962
same,normalized growth,[27],0.922
same,normalized growth,[29],0.986
CCOC(=O)c1sc2sc(C(=O)c3ccc(Cl)cc3)c(C)c2c1C,normalized growth,[1],1
same,normalized growth,[2],1.03
same,normalized growth,[4],1
same,normalized growth,[5],1.01
same,normalized growth,[6],0.91
same,normalized growth,[7],1.02
same,normalized growth,[8],1.01
same,normalized growth,[9],1.1
same,normalized growth,[10],1.01
same,normalized growth,[11],0.991
same,normalized growth,[12],1.03
same,normalized growth,[28],1.02
same,normalized growth,[13],1.06
same,normalized growth,[14],1.01
same,normalized growth,[15],1.06
same,normalized growth,[16],1.06
same,normalized growth,[17],1.01
same,normalized growth,[18],1
same,normalized growth,[19],0.937
same,normalized growth,[20],1.07
same,normalized growth,[21],1
same,normalized growth,[22],1.05
same,normalized growth,[23],1.01
same,normalized growth,[24],1.03
same,normalized growth,[25],0.904
same,normalized growth,[26],1.01
same,normalized growth,[27],1.09
same,normalized growth,[29],1.02
